EP2 modulator – EP2 receptor modulators, cAMP readout, primary screen, cell-based, HTRF cAMP, PGE2 stimulation | Prostaglandin E2 receptor EP2 subtype (Homo sapiens), P43116 | EP2-expressing cells, cAMP HTRF FRET, PGE2 co-stimulation | induction, % at 25 µM | actives 0.83% (n = 260,000) | AID 940, 2007;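 active = compounds whose cAMP rise, as percent of the full-agonist control response, exceeds 60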;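 also: rat C6 glioma line stably carrying human EP2 under a CMV promoter; the protocol text gives 20 µM as final concentration; 100% = response of wells given 1 µM PGE2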
PGE2 EP2 inh – human EP2 receptor antagonists, primary screen, TR-FRET cAMP, C6 glioma cells. Prostaglandin E2 receptor EP2 subtype (Homo sapiens), P43116. C6 glioma cells expressing human EP2; cells stimulated with saturating PGE2. inhibition, % at 25 µM. actives 0.52% (n = 260,000);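 active = percent inhibition above 40 after rounding to a whole number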;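 also: rat C6 glioma host cells with rolipram phosphodiesterase inhibitor present; the protocol text gives 20 µM as final concentration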
Cl transport mod – KCC2 cotransporter modulators, thallium flux, primary screen, cell-based, HEK293 KCC2, FluoZin-2 fluorescence, MLSMR; B-score of Tl+ flux slope (higher = more flux/activation; lower = inhibition) at 10 µM; actives 2.2% (n = 190,000); KCC2 cells, thallium flux FluoZin-2 fluorescence; Solute carrier family 12 member 5 (Homo sapiens), Q9H2X9; AID 1456, 2008;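 active = thallium flux slope and its plate-corrected score both differing from the plate sample mean at a set confidence after two filtering rounds, in either direction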;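 also: slope of fluorescence scaled to starting intensity during 10 to 20 s after thallium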
S1P3 antagonist – S1P3 receptor antagonists, primary screen, cell-based; CHO S1P3 NFAT-BLA reporter, FRET fluorescence, antagonist mode; AID 485, 2006; actives 0.27% (n = 170,000); Sphingosine 1-phosphate receptor 3 (Homo sapiens), Q99500; inhibition, % at 4.98 µM;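 active = inhibition above the plate cutoff, the mean inhibition of test wells on that plate plus 3 SD, cut at about 28% in these data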;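 also: cells challenged with S1P at its EC80 of 0.8 µM; blue over green emission ratio from cleaved BLA substrate after 4 h stimulation; 0% = S1P-stimulated wells and 100% = unstimulated DMSO-only wells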
Target sequence (Q99500 whole entry, looked up): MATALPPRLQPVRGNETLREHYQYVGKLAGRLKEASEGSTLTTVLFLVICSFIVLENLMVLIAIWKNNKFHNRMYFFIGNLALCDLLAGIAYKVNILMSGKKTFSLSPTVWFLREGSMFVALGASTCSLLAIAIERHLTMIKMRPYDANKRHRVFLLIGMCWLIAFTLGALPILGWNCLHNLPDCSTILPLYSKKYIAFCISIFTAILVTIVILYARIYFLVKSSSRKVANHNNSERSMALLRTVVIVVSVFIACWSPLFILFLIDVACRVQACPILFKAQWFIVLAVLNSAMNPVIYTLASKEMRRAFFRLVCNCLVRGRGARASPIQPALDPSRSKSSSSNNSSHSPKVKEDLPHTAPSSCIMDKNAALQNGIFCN
KCC2 sec1 – KCC2 modulators in sodium-free buffer, confirmation, cell-based, HEK293 KCC2, thallium flux, secondary assay. actives 15% (n = 3,700). shares compounds with Cl transport mod. FluoZin2 fluorescence; stronger effect = higher value. normalised thallium flux (F/F0 slope) at 10 µM. AID 1713, 2009;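 active = thallium flux slope above the same plate's solvent-only control mean plus 3 SD; inconclusive = the two replicate wells disagree; inactive = no significant difference from solvent-only control wells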
KCC2 bumet counter – thallium flux persisting under bumetanide in KCC2 cells, confirmation, counter-screen for KCC2 modulator project, cell-based, HEK293 KCC2, FluoZin2, secondary assay 3. normalized thallium flux at 10 µM. actives 49% (n = 3,700). HEK293-KCC2 + bumetanide/ouabain; stronger effect = higher value. shares compounds with Cl transport mod;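 active = thallium entry rate above the same plate's blocked-transporter control wells by more than 3 SD; inconclusive = the two repeat wells disagree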;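 also: raw slope of fluorescence over initial fluorescence between 10 and 20 s after thallium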
KCC2 secondary2 – KCC2 modulators without ouabain present, confirmation, cell-based, HEK293 KCC2, thallium flux, FluoZin2, secondary assay 2. shares compounds with Cl transport mod. thallium flux FluoZin2 fluorescence; actives lie on both sides; F/F0 rise rate, 10–20 s post-thallium. normalized thallium flux at 10 µM. actives 23% (n = 3,700);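 active = thallium flux slope more than 3 SD above or below the plate's solvent-only control mean, mostly below; inconclusive = the two repeat wells disagreed; inactive = no significant shift from solvent-only controls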;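 also: raw slope with 0.1% DMSO as baseline and bumetanide as block control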
HEK counter1 – thallium flux modulation in parental HEK cells, confirmation, counter-screen for KCC2 modulator project, cell-based, counterscreen 1; actives 46% (n = 3,700); AID 1716, 2009; thallium flux rate (normalised fluorescence) at 10 µM; HEK293 parental cells, thallium flux FluoZin2, ouabain; baseline-ratio fluorescence slope, 10–20 s after thallium; shares compounds with Cl transport mod;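 active = thallium flux rate significantly above the same plate's solvent-only control wells, beyond their mean plus 3 SD; inconclusive = the two replicate wells gave conflicting results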
KCC2 retest ouab – KCC2 inhibitors and activators, ouabain retest, confirmation, HEK-KCC2 cells. actives 48% (n = 3,700). raw Tl+ flux slope (below DMSO = inhibition, above = activation) at 10 µM. shares compounds with Cl transport mod. HEK293-KCC2, thallium flux FluoZin2 fluorescence; bidirectional: low = inhibitor, high = activator. AID 1717, 2009;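 active = thallium flux slope beyond 3 SD from same-plate DMSO control mean in most replicates, usually higher, sometimes lower; inconclusive = repeat tests gave conflicting results; inactive = no significant difference from controls in most replicates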;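 also: slope of initial-normalized fluorescence between seconds 10 and 20 after thallium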
HEK293 Tl flux2 – native HEK Tl+ uptake effects, second counter-screen – HEK cells, counterscreen 2, counter-screen for KCC2 modulator project, confirmation | shares compounds with Cl transport mod | HEK293 parental, thallium flux FluoZin-2 fluorescence slope | thallium flux slope at 10 µM | actives 33% (n = 3,700) | AID 1718, 2009;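 active = thallium flux slope above the same plate's solvent-control mean plus 3 SD in both duplicate wells; inconclusive = duplicate wells that disagreed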;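 also: run without ouabain in cells lacking the KCC2 cotransporter; slope of fluorescence scaled to its starting value between 10 and 20 s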
Starred values were filed as active, the others as inactive; ? = inconclusive; nt = no result given. Shown are actives, neighbours in structure and some others; about 3.1% of the full set was active somewhere.

SMILES	EP2 modulator	PGE2 EP2 inh	Cl transport mod	S1P3 antagonist	KCC2 sec1	KCC2 bumet counter	KCC2 secondary2	HEK counter1	KCC2 retest ouab	HEK293 Tl flux2
O=C(Nc1ccc(C(F)(F)F)cc1)C1CCN(C(=O)c2cccs2)CC1	-27.1	10.0	nt	nt	nt	nt	nt	nt	nt	nt
CCn1c(N2CCC(C(=O)NCCc3ccccc3F)CC2)nc2ccccc21	-35.6	nt	nt	nt	nt	nt	nt	nt	nt	nt
COC(=O)CSc1ncnc2c1cnn2Cc1ccccc1	25.1	5.1	-0.0867	-7.2	nt	nt	nt	nt	nt	nt
CC(=O)SCC(=O)N=c1sc2cc(F)ccc2n1C	16.1	11.4	nt	nt	0.00694	0.00592*	0.0299	?	0.0194	0.0115
O=C(NNc1nc2c(F)cc(F)cc2s1)C1COc2ccccc2O1 (configuration not stated)	-61.8	8.7	5.98*	-19.1	?	0.0357*	0.0373	?	0.0325*	?
O=C(COc1ccc([N+](=O)[O-])cc1)NNC(=S)NC(=O)c1ccc(Br)cc1	-28.0	5.8	6.05*	0.5	?	0.0292*	0.0299	0.0179*	0.0271*	?
CCCn1c(SCC(N)=O)nc2c(c1=O)C1(CCCC1)Cc1ccccc1-2	17.3	nt	nt	nt	0.0132*	0.031*	0.0363	0.0169*	?	0.0123*
O=C1NC[C@@H](Cc2ccc(O)cc2)N(CCc2cccc3ccccc23)C1=O	7.7	29.4	-1.57	nt	nt	nt	nt	nt	nt	nt
O=S(=O)(Nc1nc2ccccc2nc1Nc1cccc(S(=O)(=O)N2CCCCC2)c1)c1ccccc1	-73.0	10.3	-3.52*	-0.7	0.0063	0.00677	0.0263	?	?	0.00974
O=C(CSc1nnc(SCc2cccc3ccccc23)s1)c1ccc2c(c1)OCO2	-9.9	nt	nt	nt	?	0.0281*	0.0399*	0.0339*	0.0324*	0.0353*
C=CCNC(=S)NC(=O)c1ccc(C)c(Br)c1	-65.5	7.6	40*	-11.3	0.0185*	0.0925*	0.041	?	0.0641*	0.0215*
C/C(=N\NC(=O)c1cccnc1)c1cc2ccccc2o1	-16.3	8.8	8.51*	-6.9	0.00772	0.027*	0.0324	0.0122*	?	?
Cc1nc(N2CCCCC2)c2nnn(Cc3c(F)cccc3Cl)c2n1	2.1	8.2	nt	nt	nt	nt	nt	nt	nt	nt
O=C1c2cccc3c(N4CCCCC4)ccc(c23)C(=O)N1CCO	-0.8	9.3	-1.66	nt	nt	nt	nt	nt	nt	nt
O=C(/C=C/c1ccccc1)NC(=S)NNC(=O)Cc1cccs1	-46.8	10.8	6.25*	nt	0.00967	0.026*	0.0314	?	?	0.012
Nc1ccc(Cc2nc3c(ccc4ccccc43)[nH]2)cc1	-116.9	11.0	-0.727	nt	nt	nt	nt	nt	nt	nt

Compound activity from PubChem.
